A selection: hits, their analogues and other compounds. The true share with any hit is near 0.37%.
Cdc42 wt GTP: modulators (inhibitors or activators) of GTP binding to human Cdc42 wildtype; percent activity (GTP binding), % at 10 µM; P60953; actives 0.2% (n = 190,000); GST-Cdc42 beads, Bodipy-GTP binding, flow cytometry; actives lie on both sides; AID 761;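 active means percent activity GTP binding at least 20 points away from the 100% baseline, either down as inhibitor or up as activator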;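 further: median bead fluorescence of bound Bodipy-FL-GTP at 100 nM; 0% = excess unlabeled GTP control and 100% = no compound control; below 100% means less GTP binding so inhibitor and above means activator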
Target sequence (P60953 whole entry, looked up): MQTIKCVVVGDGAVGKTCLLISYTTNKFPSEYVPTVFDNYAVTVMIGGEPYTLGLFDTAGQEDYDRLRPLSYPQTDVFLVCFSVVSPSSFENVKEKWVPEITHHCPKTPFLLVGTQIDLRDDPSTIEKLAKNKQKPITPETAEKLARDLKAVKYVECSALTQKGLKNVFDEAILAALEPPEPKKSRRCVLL
Rab2A wt mod: changes GTP binding to wildtype dog Rab2A, up or down; GTP binding activity, % at 10 µM; actives 0.19% (n = 190,000); GST-Rab2 wt beads, Bodipy-GTP binding, flow cytometry; P61105; AID 760;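 active means GTP binding activity at least 20 points away from 100%, either lowered or raised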;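 further: 0% = beads with excess unlabeled GTP and 100% = no-compound control corrected for plate trend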
HRas wt GTP bind: changes GTP binding to wildtype human HRas | GST-Ras wt beads, Bodipy-FL-GTP binding, flow cytometry; actives lie on both sides | GTP binding activity, % at 10 µM | AID 759 | actives 0.14% (n = 190,000);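 active means GTP binding activity at least 20% away from the 100% baseline, either lowered as inhibitor or raised as activator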;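 further: 0% = unlabeled GTP competition control and 100% = no-compound control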
Target sequence (P01112 whole entry, looked up): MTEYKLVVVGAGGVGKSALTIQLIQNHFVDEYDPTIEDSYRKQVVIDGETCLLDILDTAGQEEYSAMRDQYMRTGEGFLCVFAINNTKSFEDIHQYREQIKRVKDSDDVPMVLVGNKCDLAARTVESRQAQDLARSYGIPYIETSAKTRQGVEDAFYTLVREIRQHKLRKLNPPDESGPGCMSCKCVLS
Rac1 wt GTP bind: alters GTP binding to wildtype human Rac1; AID 757; actives 0.27% (n = 190,000); GTP binding activity (% of control), % at 10 µM; GST-Rac1 beads, fluorescent GTP binding, flow cytometry; actives lie on both sides; 0 = cold GTP competed, 100 = untreated; P63000;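 active means GTP binding activity at least 20 points away from the 100% control level, either lower or higher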
Rac1 mut GTP: modulators of GTP binding to human Rac1 activated mutant. P63000. percent activity (GTP binding), % at 10 µM. GST-Rac1 activated beads, fluorescent GTP binding, flow cytometry; actives lie on both sides; 100% means binding = to untreated wells. AID 764. actives 0.11% (n = 190,000);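 active means GTP binding at least 20 percentage points away from the 100% baseline, in either direction, so actives lie on both sides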
Rab7 wt modul: dog Rab7 wildtype GTP binding, inhibitors and activators; actives 0.055% (n = 190,000); GST-Rab7 beads, fluorescent GTP binding, flow cytometry; actives lie on both sides; untreated = 100%, excess cold GTP = 0%; AID 758; GTP binding activity (percent of control), % at 10 µM;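 active means fluorescent GTP binding to Rab7 beads changed by at least 20 points from the 100% baseline, either direction, mostly lower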;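 further: median green fluorescence of bound Bodipy-FL-GTP per Rab7 bead population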
* = called active by the depositor; [ ] = another dose, or the depositor's remark.

SMILES	Cdc42 wt GTP	Rab2A wt mod	HRas wt GTP bind	Rac1 wt GTP bind	Rac1 mut GTP	Rab7 wt modul
O=C(O)CC/C(=C\c1ccc(N2CCOCC2)c([N+](=O)[O-])c1)c1nc2ccccc2s1	71*	74*	77*	82	72*	80
N=C1/C(=C\c2ccc(SCc3ccco3)o2)C(=O)N=C2SC=NN12	72*	77*	74*	76*	81	88
Cc1cc(C)n2nc(SCC(=O)c3cc(C)n(CC4CCCO4)c3C)nc2n1 (stereo not given)	95	98	98	100	96	95
COc1cc(C)c2c(c1C=O)Oc1c(c(C)c(O)c3c1C(O)OC3=O)OC2=O (stereo not given)	78*	80	81	80	76*	84
COc1ccc(S(=O)(=O)Cc2ccc(C(=O)N3CCN(c4ccc(Cl)cc4)CC3)o2)cc1	102	105	104	108	101	102
COc1ccc(OCc2nc3c4cc(OC)c(OC)cc4nc(=S)n3[nH]2)cc1	87	83	82	77*	89	90
O=C(COCC(=O)N1CCOCC1)N1CCOCC1	98	97	97	97	97	97
Cn1cnnc1SCC(=O)c1c(N)n(Cc2ccccc2)c(=O)n(C)c1=O	99	98	100	101	97	108
Cc1cc(C(=O)Oc2ccccc2C(=O)O)c(C)o1	120*[activator]	116	110	127*[activator]	119	104
NC1=NC(=O)/C(=C/c2cn(CCC(=O)O)nc2-c2ccc(Cl)cc2)S1	85	81	81	77*	85	89
COc1cc(NC(=O)c2cccs2)c(OC)cc1NC(=O)CCC(=O)Nc1cccc2ncccc12	74*	71*	73*	67*	81	81
CC(C)(C)NC(=O)CCN(/N=C/c1ccc([N+](=O)[O-])o1)C1=NS(=O)(=O)c2ccccc21	56*	45*	42*	50*	59*	72*
Cc1cc(C)n(C(=O)CNC(=O)C2COc3ccccc3O2)n1 (stereo not given)	102	100	99	104	97	96
CSc1nc2ccc(NS(=O)(=O)c3c(Cl)cccc3Cl)cc2s1	81	78*	83	79*	79*	84
COc1ccc(CC2(CO)CCN(S(=O)(=O)c3sccc3C)CC2)cc1	63*	66*	61*	58*	57*	66*
O=C(O)/C=C/C(=O)Nc1cccnc1	31*	31*	38*	34*	34*	20*
CCOc1cc(/C=N/NC(=O)C(C)Sc2ccccc2)ccc1O (stereo not given)	86	88	89	78*	90	92
O=C(NCc1ccccc1Cl)C1CCC(CNc2nc(=S)[nH]c3ccccc23)CC1 (stereo not given)	90	88	86	78*	92	88
Cc1ccc(S(=O)(=O)Cc2ccc(C(=O)N3CCN(c4cc(C)ccc4C)CC3)o2)cc1	81	80	87	80	77*	84
O=C(/C=C/c1cccc([N+](=O)[O-])c1)OCC(=O)c1ccccc1	96	94	101	106	96	98
CCN(CC)S(=O)(=O)c1cccc(C(=O)OCC(=O)NC(C)c2ccccc2)c1 (stereo not given)	97	95	97	100	97	98
COc1ccc2ccccc2c1/C=N/NC(=S)Nc1cc(S(=O)(=O)N2CCOCC2)ccc1N1CCOCC1	108	100	103	106	101	97
Cc1cc(C)n2nc(SCCOc3ccc(F)cc3)nc2n1	68*	74*	73*	68*	82	100
O=C(Nc1ccccc1N1CCCC1)c1ccc([N+](=O)[O-])cc1Cl	91	95	95	94	93	101
O=C(CCN1CCCCC1)c1ccc2c(c1)OCCO2	105	103	103	108	102	103
SMILES	Cdc42 wt GTP	Rab2A wt mod	HRas wt GTP bind	Rac1 wt GTP bind	Rac1 mut GTP	Rab7 wt modul
CCN(CC)C(=O)CCCC(=O)N(CC)CC	98	102	101	100	97	104
CN1C(=O)/C(=C2\SC(=S)N(CC3CCCO3)C2=O)c2ccccc21 (stereo not given)	104	102	102	104	101	102
CC(C)Cc1csc(NC(=O)c2ccc(Cl)cc2)c1C(=O)O	94	89	91	92	90	95
CC1CCCN(c2ccc3nc4ccccc4c(=O)n3n2)C1 (stereo not given)	84	81	80	78*	87	96
O=C(O)c1ccc(/C=N/NC(=O)c2cc(-c3ccc4c5c(cccc35)CC4)n[nH]2)cc1	78*	80	84	76*	91	92
Cc1cc(C)c(C)c(C(=O)c2ccccc2C(=O)O)c1C	132*[activator]	123*[activator]	120*[activator]	150*[activator]	129*[activator]	119
C/C(O)=C(/C=NCC(=O)O)C(=O)Nc1nccs1	99	94	98	99	97	94
COc1c(Cl)cc(Cl)cc1CNCCO	96	97	98	101	95	99
Cc1cc(C)n(C(=O)CNC(=O)c2ccc3c(c2)OCCO3)n1	34*	32*	38*	29*	33*	20*
COc1cc(/C=C2/SC(=S)NC2=O)ccc1OS(=O)(=O)c1ccc(C)cc1	98	96	97	96	98	96
COc1cccc(-n2nnnc2S(C)(=O)=O)c1	72*	85	90	85	70*	92
N#C/C(=C\c1ccncc1)c1nc2ccccc2[nH]1	41*	42*	43*	31*	35*	26*
COc1cc(C(=O)OCC(=O)Nc2ccc3c(c2)OC(F)(F)O3)ccc1OCc1c(C)noc1C	34*	40*	43*	39*	37*	28*
Cc1ccccc1-c1nnc(-c2ccc(Cl)cc2)o1	101	98	98	99	97	97
O=C(COC(=O)c1ccc2c(c1)C(=O)N(c1cccc3ncccc13)C2=O)c1ccc(Cl)cc1	89	83	90	82	86	90
O=S(=O)(Cc1ccccc1)N1CCc2ccccc21	94	37*	95	102	96	98
Cn1nc(C(=O)NCc2cccnc2)c2ccccc2c1=O	96	99	98	100	98	96
Cc1c(C(=O)N2CCOCC2)oc2ccc(S(=O)(=O)N3CCCC3)cc12	102	103	103	103	100	100
O=C(COc1cccnc1[N+](=O)[O-])Nc1cccc(S(=O)(=O)N2CCCCC2)c1	98	96	96	99	97	100
CCOC(=O)c1c(NC(=O)/C=C/c2ccc3c(c2)OCO3)sc(C)c1C	103	103	104	102	101	100
CC(C)CC(NC(=O)CNC(=O)C1O[C@@H]2OC(C)(C)O[C@@H]2[C@H]2OC(C)(C)O[C@@H]12)C(=O)O (stereo not given in full)	98	97	97	99	97	93
COCCNC(=O)c1cnn2c(C(F)F)cc(-c3ccccc3)nc12	83	87	90	79*	88	98

Screens: PubChem, NMMLSC
